Source: PubChem BioAssay (Tox21)
Records with an inconclusive call do not appear. Entries that show only a call come without a potency. More than one record can exist for a structure, and the calls need not agree. Activity calls are given as the source filed them. Calls come from the whole dose curve; as a rule, active = well fitted inhibition curve with a large enough effect in the repeat runs; inconclusive = weak or mixed curves, or effect the other way; inactive = no such curve, though single readings can be large or run the other way.

Assay: qHTS assay to identify small molecule antagonists of the retinoic acid receptor (RAR) signaling pathway (AID 1159552; note: nearly all actives have a fitted effect of over 50% in size)
Conditions: C3RL4 RARE luciferase reporter, retinol-stimulated, 6 h; series mostly up to 92.4 µM; activity, negative = inhibition: at the top concentration
From the text: National Center for Advancing Translational Sciences [NCATS]
NIH Chemical Genomics Center [NCGC]
U.S. Environmental Protection Agency [EPA]
National Institutes of Environmental Health Sciences [NIEHS]
National Toxicology Program [NTP]
U.S. Food and Drug Administration [FDA]
All-trans Retinoic acid (atRA) is the potent natural metabolite of retinol and plays an important role in normal embryonic development and maintenance of cellular phenotype in adult animals. atRA is the activating ligand for the retinoic acid receptors (RARs) which form heterodimers with retinoid X receptors (RXRs) on the retinoic acid response element (RARE). Through activation of the RAR/RXRs nuclear receptors, atRA regulates the transcription of a large number of protein-coding genes and regulatory RNAs. Intracellular levels of atRA are controlled by the retinol signaling pathway (RSP) that regulates the biosynthesis and catabolism of atRA to maintain physiological levels. Chemicals that interfere with the RSP can cause abnormal intracellular levels of atRA and therefore are potential developmental toxicants. To assess compounds for the potential adverse effect on embryonic development through interfering with retinol signaling, a cell-based RARE luciferase reporter gene assay was used. C3RL4 cell line (OARSA/CFSAN/FDA, Laurel, MD) was used to screen Tox21 10K compound library for identifying inhibitors of the RSP.
Tox21 Assay Protocol Summary:
C3RL4 cells were seeded at 1,000/well in 4 uL of assay medium into white solid 1,536-well tissue culture plates (Greiner Bio-One North America Inc. Monroe, NC) using a Multidrop Combi (Thermo Scientific, Waltham, MA) dispenser. After incubation at 37 C and 5% CO2 for an overnight, 23 nL of compounds dissolved in DMSO, positive control or DMSO only were transferred by a Pintool station (Kalypsys, San Diego, CA). One ul of 1 uM (final concentration) of Retinol was added right after the compound addition by using a Flying Reagent Dispenser (FRD) (Aurora Discovery, San Diego, CA). After 6 hr incubation at 37 C and 5% CO2, 5 uL of Amplite Luciferase reagent (AAT Bioquest Inc. Sunnyvale, CA) was added to each assay plate using an FRD. Luminescence was quantified on a ViewLux plate reader (PerkinElmer, Waltham, MA) after 30 min incubation at room temperature.
Potency is the fitted concentration of half-maximal effect.

Q: For `Cc1ccc(C)c(O)c1C`, which Potency is on record?
A: Its Potency is “inactive”.

Q: With `CC(CCC(=O)O)(c1ccc(O)cc1)c1ccc(O)cc1` as the compound, how does the Potency read?
A: The Potency was “inactive”.

Q: Which Potency does the source give for `CCC(C)c1ccccc1O` (stereo not given) here?
A: Its Potency is “inactive”.

Q: Which Potency does the source give for `Cc1cccc(N(C)C(=S)Oc2ccc3ccccc3c2)c1` here?
A: The Potency was “inactive”.

Q: With `O=C(/C=C/c1ccccc1)OCc1ccccc1` as the compound, how does the Potency read?
A: The Potency was “inactive”.

Q: Which Potency does the source give for `NNc1ccc(C(=O)O)cc1` here?
A: Its Potency is “inactive”.

Q: With `OCCO` as the compound, how does the Potency read?
A: Its Potency is “inactive”.

Q: Which Potency does the source give for `O=P(O)(O)O` here?
A: Its Potency is “inactive”.

Q: With `CC(=O)Oc1ccccc1C(=O)Nc1ncc([N+](=O)[O-])s1` as the compound, how does the Potency read?
A: The Potency was “inactive”.

Q: Which Potency does the source give for `CC(C)Oc1ccc2c(=O)c(-c3ccccc3)coc2c1` here?
A: Its Potency is “inactive”.

Q: With `O=S(=O)(O)c1ccc(O)cc1` as the compound, how does the Potency read?
A: Its Potency is “inactive”.

Q: Which Potency does the source give for `O=c1oc(=O)c2cc3c(=O)oc(=O)c3cc12` here?
A: The Potency was “inactive”.

Q: With `c1ccc(Nc2ccccc2)cc1` as the compound, how does the “activity, negative = inhibition” value read?
A: The value was -11% (inactive).

Q: With `Nc1ccc(Nc2ccccc2)cc1` as the compound, how does the “activity, negative = inhibition” value read?
A: Its value is -9.62% (inactive).

Q: With `O=C=Nc1ccc(Cc2ccc(N=C=O)cc2)cc1` as the compound, how does the Potency read?
A: The Potency was “inactive”.

Q: For `CN(C)c1nc(N(C)C)nc(N(C)C)n1`, which Potency is on record?
A: Its Potency is “inactive”.

Q: Which Potency does the source give for `CC(=O)C1(C)CC2=C(CCCC2(C)C)CC1C` (stereo not given) here?
A: The Potency was “inactive”.

Q: With `CC(C)=CCCC(C)CCO` (stereo not given) as the compound, how does the Potency read?
A: Its Potency is “inactive”.

Q: For `CCOC(=O)C(C#N)=C(c1ccccc1)c1ccccc1`, which “activity, negative = inhibition” value is on record?
A: The value was -12.6% [at 42.5 µM] (inactive).

Q: For `CC(C)(C)NC(=O)[C@H]1CC[C@H]2[C@@H]3CC[C@H]4NC(=O)C=C[C@]4(C)[C@H]3CC[C@]12C`, which “activity, negative = inhibition” value is on record?
A: Its value is -17.5% (inactive).

Q: Which Potency does the source give for `c1ccc2cc(Nc3ccc(Nc4ccc5ccccc5c4)cc3)ccc2c1` here?
A: Its Potency is “inactive”.

Q: With `CC(=O)c1ccccn1` as the compound, how does the Potency read?
A: Its Potency is “inactive”.

Q: For `CC(C)CC(C)(O)C#CC(C)(O)CC(C)C` (stereo not given), which “activity, negative = inhibition” value is on record?
A: Its value is -7.04% (inactive).

Q: Which Potency does the source give for `CC(C)OC(=O)C(C)(C)Oc1ccc(C(=O)c2ccc(Cl)cc2)cc1` here?
A: Its Potency is “inactive”.

Q: For `O=C1c2cccc(O)c2C(=O)c2c(O)cccc21`, which Potency is on record?
A: Its Potency is “inactive”.

Q: Which Potency does the source give for `CCCCOCCOCCOCCO` here?
A: The Potency was “inactive”.

Q: For `Nc1ccccc1N`, which Potency is on record?
A: The Potency was “inactive”.

Q: For `Nc1ccc(Cl)cc1Cl`, which “activity, negative = inhibition” value is on record?
A: Its value is 4.78% (inactive).

Q: With `c1ccncc1` as the compound, how does the Potency read?
A: Its Potency is “inactive”.

Q: Which Potency does the source give for `Cn1cnc([N+](=O)[O-])c1Sc1ncnc2nc[nH]c12` here?
A: Its Potency is 48.3 µM (active) and inactive.

Q: Which Potency does the source give for `CCCCNS(=O)(=O)c1ccccc1` here?
A: The Potency was “inactive”.

Q: For `Cc1cc2nc3c(=O)[nH]c(=O)nc-3n(C[C@H](O)[C@H](O)[C@H](O)CO)c2cc1C`, which Potency is on record?
A: The Potency was “inactive”.

Q: For `Nc1ncnc2nc[nH]c12`, which Potency is on record?
A: Its Potency is “inactive”.

Q: For `C/C=C/C(=O)O`, which Potency is on record?
A: Its Potency is “inactive”.

Q: For `S=C(NC1CCCCC1)NC1CCCCC1`, which Potency is on record?
A: Its Potency is “inactive”.

Q: Which Potency does the source give for `CCC(C)OC(=O)c1ccc(O)cc1` (stereo not given) here?
A: The Potency was “inactive”.

Q: With `C[Si](C)(C)O[Si](C)(C)C` as the compound, how does the Potency read?
A: Its Potency is “inactive”.

Q: With `O=C(Nc1ccc(Cl)cc1)Nc1ccc(Cl)c(Cl)c1` as the compound, how does the Potency read?
A: The Potency was “inactive”.

Q: Which “activity, negative = inhibition” value does the source give for `c1cc(-c2ccncc2)ccn1` here?
A: Its value is -4.54% (inactive).

Q: For `O=C(O)c1ccccc1Nc1cccc(C(F)(F)F)c1`, which Potency is on record?
A: The Potency was “inactive”.
